Bioassay records as filed in PubChem.
aSyn UTR act: Activators working through SNCA 5'UTR binding (MLPCN); alpha-synuclein 5'UTR reporter, activators screen; activity score, % (tested at 7.5 µM), hits read low; AID 1814; actives 7.1% (n = 300,000); in the data active means activity score below about -60%
Of the large screens only hits and unclear results are named; the others gave an inactive call. A selection follows.

O=C(Nc1cccc(-c2ccc(N3CCCCC3)nn2)c1)C(F)(F)F	none
CCC(C)NC(=O)c1ccc2c(Cl)c3c(nc2c1)CCC3 (stereo unspecified)	aSyn UTR act -164
O=C(/C=C/Nc1ccc(Br)cc1F)c1ccco1	none
O=C(CN(c1ccc(Cl)cc1)S(=O)(=O)c1ccc(Cl)c([N+](=O)[O-])c1)NCCc1ccccc1	none
Cc1nc(SCc2ccc(OCCC(C)C)cc2)n[nH]1	aSyn UTR act -70.5
O=C(c1nn2c(C(F)(F)F)cc(-c3cccs3)nc2c1Cl)N1CCCc2ccccc21	none
O=C(CSC1=NCCS1)Nc1nc2c(s1)CCCC2	aSyn UTR act -104
O=C(COc1ccccc1)Nc1ccccc1N1CCN(c2ccccc2)CC1	none
Oc1ccc2ccccc2c1N=Nc1ccccn1	none
Cn1c(NCc2ccco2)nc2ccccc21	aSyn UTR act -102.0
COc1cccc2cc(CC(=O)c3ccccc3)c(=O)oc12	aSyn UTR act -147
N#CC(=C1CCCC1)c1nc(-c2cc3ccccc3oc2=O)cs1	aSyn UTR act -232
CCOc1ccc(N=C(/C(C(=O)C(=O)N2CCOCC2)=C(/O)c2ccccc2)c2ccccc2)cc1	aSyn UTR act -203
Cc1ccccc1Nc1nc2ccccc2s1	aSyn UTR act -220
CCOc1ccc2nc(/N=C/c3c(C)[nH]n(-c4ccc(C)cc4)c3=O)sc2c1	aSyn UTR act -143.0
Cc1ccc2nc(NC(=O)CSCc3ccccc3)sc2c1	aSyn UTR act -79
COc1ccc(/C=C(\CC(=O)O)c2nc3ccccc3o2)cc1	aSyn UTR act -108.9
Cc1nc(Nc2ccccc2)sc1C(=O)c1ccc(F)cc1	aSyn UTR act -94
O=C(COc1ccccc1)Nc1ccc(N2CCCCC2)cc1	aSyn UTR act -74
CC1CCC(NC(=O)Nc2cccs2)CC1 (stereo unspecified)	aSyn UTR act -107
O=c1sc(/C=N/Nc2ccccc2)c(Cl)n1Cc1ccccc1	aSyn UTR act -84
CN(C)CCCN(C(=O)c1ccco1)c1nc(-c2ccc(Cl)cc2)cs1	aSyn UTR act -75
COc1cc(C)ccc1OCc1cc(C(=O)N(Cc2c(C)nn(C)c2C)C2CC2)no1	aSyn UTR act -81
c1ccc(C2CCC3(CC2)Oc2ccccc2C2CC(c4cccnc4)=NN23)cc1 (stereo unspecified)	aSyn UTR act -86
CC1CCc2c(sc(/N=C/c3ccco3)c2C(N)=O)C1 (stereo unspecified)	aSyn UTR act -125.2
Cc1cc(C)n(-c2ccc(C(=O)OCc3ccccc3)cc2)n1	aSyn UTR act -68.0
Cc1cc(C(=O)O/N=C(\N)c2ccc(C(C)(C)C)cc2)no1	aSyn UTR act -223
[O-][n+]1onc2c3ccnnc3ccc21	aSyn UTR act -119
c1cnc2c(OCc3nc4ccccc4[nH]3)cccc2c1	aSyn UTR act -293.0
CCN(CC)c1ccc(NC(=O)Nc2cccc3ccccc23)cc1	aSyn UTR act -115
NC1=NC(=O)/C(=C\C=C\c2ccccc2)S1	aSyn UTR act -73
Cc1ccc(Sc2cnc3ccccc3n2)cc1	aSyn UTR act -176
Cc1ccc(C2=CC(c3cccs3)n3nnnc3N2)cc1 (stereo unspecified)	aSyn UTR act -186.9
CCN(CC)CCOc1c(Br)ccc2c1sc1nc3n(c(=O)c12)CCC3	aSyn UTR act -110.8
CN(C)Cc1c(C(=O)Nc2ccccc2)[nH]c2ccccc12	aSyn UTR act -76
COC(=O)c1cccc(NC(=S)Nc2cccc(Cl)c2Cl)c1	aSyn UTR act -69
Cc1ccc(-c2nnc(-c3cccc(Br)c3)o2)cc1	aSyn UTR act -159
CC(=O)c1sc(NC(=O)c2ccc(Br)o2)nc1C	aSyn UTR act -76.5
Cc1ccc(-c2nc(-c3ccccn3)no2)cc1Cl	none
Nc1ccc2oc(-c3ccccn3)nc2c1	aSyn UTR act -133
O=C1C2C3CCC(C3)C2C(=O)N1c1ccc(OS(=O)(=O)c2ccccc2)cc1 (stereo unspecified)	aSyn UTR act -178
CCOC(=O)C1CCN(c2ncnc3c(C)csc23)CC1	aSyn UTR act -69
N/C(=N\OC(=O)c1cccc(Cl)c1)c1ccncc1	aSyn UTR act -86.7
Nc1c(-c2cccs2)cnc2c(-c3ccc(F)cc3)cnn12	aSyn UTR act -165
Nc1c(Cl)ncnc1N/N=C/c1ccnc2ccccc12	aSyn UTR act -68.0
O=C(NC1=NCCS1)c1sc2cc(F)ccc2c1Cl	aSyn UTR act -191
O=C(/C=C\c1ccco1)Nc1cc([N+](=O)[O-])ccc1F	none
S=C(Nc1ccccc1)Nc1cccc(Cl)c1Cl	aSyn UTR act -67
CC1CC(C)CN(Cc2nc(N)nc(Nc3ccc4ccccc4c3)n2)C1 (stereo unspecified)	aSyn UTR act -115
COCC1CCCCN1C(=O)c1ccc2oc(CCCc3ccccc3)nc2c1 (stereo unspecified)	aSyn UTR act -85.9
CCOc1ccc(-c2ccc(SCC(=O)NCC3CCCO3)nn2)cc1 (stereo unspecified)	aSyn UTR act -67
COc1nc(C)nc2c1sc1nc3c(cc12)COC(C)(C)C3	aSyn UTR act -145
Cc1csc(NC(=S)NC(=O)c2ccccc2)n1	aSyn UTR act -178.7
Cc1cc(C)n(-c2nc3ccccc3s2)n1	aSyn UTR act -168
COc1cc(NC(=S)N2CCOCC2)c(OC)cc1Cl	aSyn UTR act -211
O=[N+]([O-])/C=C/c1cn(Cc2ccc(F)cc2)c2ccccc12	none
CNS(=O)(=O)c1ccc2nc(NC(=O)/C=C/c3ccco3)sc2c1	aSyn UTR act -230.3
CCc1ccc(CCC(=O)Nc2ccccc2C(=O)O)o1	aSyn UTR act -85
CCCC(=O)Nc1ccc(-c2nc3cc(C)ccc3o2)cc1	aSyn UTR act -149
Cn1c(N/N=C/c2c[nH]c3ccccc23)nc2ccccc21	aSyn UTR act -126.4
CCC(=O)c1ccc(N2CCN(C(=O)c3cccs3)CC2)c(F)c1	aSyn UTR act -103
Cc1cccc(S(=O)(=O)Nc2ccc(-c3nc4ccc(C)cc4s3)cc2)c1	aSyn UTR act -172
CCCC(C(=O)Nc1ccc2c(C)cc(=O)oc2c1)c1ccccc1 (stereo unspecified)	aSyn UTR act -66
O=C(N/N=C/C=C\c1ccco1)c1cccs1	aSyn UTR act -152
CCc1cc2c(=O)n(-c3ccc(Br)cc3)cnc2s1	aSyn UTR act -160
Cc1ccccc1C(=O)NCCCc1ccccc1	aSyn UTR act -84
CCN(CC)c1ccc2c(-c3ccc(S(=O)(=O)O)cc3S(=O)(=O)[O-])c3ccc(=[N+](CC)CC)cc-3oc2c1	none
CCCc1nn(C)c(C(=O)Nc2ccc(Cl)cc2)c1Cl	aSyn UTR act -79
NC(=O)c1c(NC(=O)C2CCCO2)sc2c1CCCC2 (stereo unspecified)	aSyn UTR act -74
COc1ccc2c(c1)CCc1c-2n[nH]c1C(=O)NCCC(C)C	aSyn UTR act -71
Cc1ccc2c(c1)sc1nc(=O)n(-c3cccc(Cl)c3)c(=O)n12	aSyn UTR act -208.6
O=C(Cc1nc2ccccc2[nH]1)c1ccc(Cl)cc1	aSyn UTR act -80
O=C(O)c1ccccc1C(=O)Nc1ccccc1NC(=O)c1ccccc1C(=O)O	aSyn UTR act -126
Cc1ccc(C(=O)NC(=S)Nc2cc(-c3nc4ccccc4s3)ccc2C)cc1	aSyn UTR act -95.1
Cc1ccc(OCc2nc(-c3cccnc3)no2)cc1C	aSyn UTR act -124.9
COc1ccc(-c2cc(C(=O)NCC3CCCO3)c3cc(C)ccc3n2)cc1 (stereo unspecified)	aSyn UTR act -67
O=C(Nn1c(SCc2cccc([N+](=O)[O-])c2)nc2ccccc2c1=O)c1ccccc1	aSyn UTR act -145
Oc1ccccc1/C=N/NC1=NCCCCC1	aSyn UTR act -161
Cc1oc(-c2ccc(Cl)cc2)nc1CS(=O)CC(=O)NCCCN1CCCC(C)C1 (stereo unspecified)	aSyn UTR act -91
COc1ccc(-c2noc(CCCC(=O)O)n2)cc1	none
COC(=O)/C(C#N)=C/c1c(N2CCN(c3ccccc3)CC2)nc2ccccn2c1=O	aSyn UTR act -65
